# Laboratory results taken from paper PMC5540273 (PLoS ONE, 2017).
# System: DDR2
# 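Also: kd values determined as follow-up on hits from a single-replicate KINOMEscan panel screen.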
row,Compound,Kd [nM]
1,Cn1ccc2ncnc(Oc3ccc(NC(=O)Nc4cccnc4)c(Cl)c3)c21,76
2,O=C(Nc1ccccc1)Nc1ccc(Oc2ccc3nccn3n2)cc1,3
3,Cc1ccc(NC(=O)c2cccc(C#N)c2)cc1-c1ccc(C(=O)Nc2ccncc2)cc1 [GSK1398463],140

# System: T1, DMPK2
# T1 construct: gene CDC42BPG
row,Compound,Kd [nM]
1,Clc1cccc(-c2nc(Nc3ccncc3)c3ccccc3n2)c1 [GW873004],> 10000
2,CCCc1ccc(S(=O)(=O)NC2CCN(c3ccnc(Nc4ccc(OC)cc4)n3)C2)cc1 (stereo not drawn) [GSK1379737],> 10000
3,CNc1nccc(-c2c(-c3ccc(F)cc3)ncn2CCCN2CCOCC2)n1 [SB-222516],> 10000
